High-throughput results deposited in PubChem by National Center for Advancing Translational Sciences (NCATS).
Sampled rows, rich in hits. Any-hit rate of the full collection: about 7.5%.
FLuc modulator – firefly luciferase modulation, counter-screen for miR-21 project | AID 588342 | P08659 | Potency, µM (top dose mostly 57.5 µM), for inactives: at the top dose activity change, negative = inhibition, hits mostly inhibitors | purified FLuc, Km substrates, luminescence inhibition | hit rate 6.9% among 360,000;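 further: plate controls were vehicle for no effect and reference inhibitor for full effect; nearly all actives have a fitted effect of over 55% in size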
Target sequence (P08659 whole entry, looked up): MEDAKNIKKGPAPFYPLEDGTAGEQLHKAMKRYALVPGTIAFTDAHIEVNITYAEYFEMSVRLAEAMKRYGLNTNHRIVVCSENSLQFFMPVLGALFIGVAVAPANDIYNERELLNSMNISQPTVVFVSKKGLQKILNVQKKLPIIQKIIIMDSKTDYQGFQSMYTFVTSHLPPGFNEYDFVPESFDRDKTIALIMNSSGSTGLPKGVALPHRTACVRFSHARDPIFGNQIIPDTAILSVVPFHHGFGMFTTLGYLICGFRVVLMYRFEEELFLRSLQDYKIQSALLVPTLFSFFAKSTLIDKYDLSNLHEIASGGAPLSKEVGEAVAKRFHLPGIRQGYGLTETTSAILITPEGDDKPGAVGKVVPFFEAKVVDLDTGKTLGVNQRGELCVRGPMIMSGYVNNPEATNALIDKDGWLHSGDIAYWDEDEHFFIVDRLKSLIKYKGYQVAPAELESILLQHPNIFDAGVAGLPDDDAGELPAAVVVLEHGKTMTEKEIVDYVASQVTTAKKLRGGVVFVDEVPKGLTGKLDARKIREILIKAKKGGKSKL
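Purified P. pyralis luciferase, 10 nM final, with Km-level 10 uM D-luciferin and 10 uM ATP in 50 mM Tris acetate pH 7.5, 10 mM Mg acetate, 0.01% Tween-20, 0.05% BSA; 6-point qHTS titration about 60 µM downward; luminescence read.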
Rab9 promoter act – Rab9 promoter activation; Huh7 Rab9 promoter-luciferase reporter, luminescence, 24 h; Potency, µM (titrated, usually from 9.22 µM), without a hit: top-dose activation, negative = inhibition, actives largely listed as activators; hit rate 2.8% among 320,000; AID 485297; further: % of control where 0% means no effect; nearly all actives have a fitted effect of over 60% in size
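Steps: seed 1500 Huh7 Rab9-luc cells per well, rest 2 h at 37 °C; add compound in DMSO; incubate 24 h; add luciferase reagent, 10 min ambient; read luminescence.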
ELG1 genotox – genotoxicity induction in ELG1-luciferase HEK293T cells. HEK293T ELG1-luciferase reporter, luminescence, 16 h. Potency, µM (doses to about 46 µM), without a hit: at the top dose activity change, positive = activation, actives largely listed as activators. hit rate 1.3% among 330,000. AID 504466; further: % of control where 0% means no effect; nearly all actives have a fitted effect of over 60% in size
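Luminescence read-out: rising ELG1-luciferase signal, reflecting elevated ELG1 protein under genetic stress, flags genotoxic compounds. Cells were treated for 16 hr at 37 °C before ONE-Glo detection.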
SMN2 splice up – increases expression of the SMN2 splice variant | HEK293 SMN2-luciferase splicing reporter, luminescence, 30-36 h | AID 1458 | hit rate 2.8% among 210,000 | Potency, µM (doses to about 46.1 µM), without a hit: top-dose activity change, positive = activation, usual class: activators; further: % of control where 0% means no effect; nearly all actives have a fitted effect of over 55% in size
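qHTS luciferase splicing reporter: luminescence rises when SMN2 exon 7 is included in transfected HEK293 cells. Compound exposure lasted 30-36 h at 37C, with 4.5 mM final sodium butyrate as control, followed by a ONE-Glo read.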
NPC1 prom act – NPC1 promoter activation; Huh7 NPC1 promoter luciferase reporter, 24 h; Potency, µM (highest dose often 9.22 µM), for inactives: at the highest dose activation, usual class: activators; hit rate 2.4% among 320,000; AID 485313; further: % of control where 0% means no effect; nearly all actives have a fitted effect of over 60% in size
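Huh7 reporter cells (NPC1 promoter driving luciferase) are dosed with compound for 24 h at 37 °C, 5% CO2; luciferase detection reagent is then added and luminescence measured after 10 min at ambient temperature.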
* hit, by the source's call; ? = inconclusive; . = no result given; [ ] = dose if it differs, or a comment. The call rests on the fitted dose curve; in most records, active means well fitted curve in the direction sought with a large enough effect; inconclusive means small, poorly fitted or top-dose-only effect, or another doubt; inactive means no such curve, though single readings can be large; an effect the other way counts as inactive or inconclusive. Potency means the concentration at half of the fitted maximal effect.

SMILES	FLuc modulator	Rab9 promoter act	ELG1 genotox	SMN2 splice up	NPC1 prom act
Cc1ccc(NC(=O)c2ccc3c(c2)OCCO3)cc1C	0.27µM*	0.32µM*	?	.	0.63µM*
CCc1cc(=S)n2c([nH]c3ccccc32)c1C#N	24µM*	-8%	-17%	.	0%
CCOc1ccc(NC(=O)CNC(=O)c2nn(-c3ccc(OC)cc3)c(=O)c3ccccc23)cc1	0%	-3%	-12%	.	-2%
Cc1ccc(C2=CC(c3cccs3)n3nnnc3N2)cc1 (stereo not given)	-26%	?	3%	15%	5µM*
COc1ccccc1CNc1ccc(-c2nc(-c3ccncc3)no2)cc1[N+](=O)[O-]	-6%	.	.	.	.
Cc1ccc(OCC(=O)Nc2cc3nn(-c4ccccc4)nc3cc2C)cc1	1%	.	.	13%	.
COc1ccccc1NS(=O)(=O)c1ccc(C(=O)NCC(c2cccs2)N2CCOCC2)cc1 (stereo not given)	.	.	-3%	.	.
COc1ccc(CN=C2NN=C(c3cccc(OC)c3)CS2)cc1	?	?	-7%	28µM*	28%
c1ccc(OCCSc2nnc3sc4ccccc4n23)cc1	0.43µM*	0.32µM*	?	28%	0.35µM*
COc1ccccc1-c1nnc(NC(=O)c2ccc3c(c2)OCO3)s1	1%	-13%	13%	?	-7%
CCOc1ccc(C2NC(=O)C(C#N)=C(S)N2c2ccc(OC)cc2)cc1OC (stereo not given)	21µM*	3%	1%	-6%	3%
COC(=O)/C=C1/SC(=NC(=O)c2ccc(OC)cc2)NC1=O	27µM*	1%	3%	.	0%
CCN(c1ccc(NC(=O)COC(=O)c2cccs2)cc1)C(C)C	8.5µM*	13%	0%	?	-1%
CC(=O)Nc1ccc(OCC=C(Cl)Cl)cc1	-8%	-3%	?	4%	-1%
COc1ccccc1C(=O)NNC(=O)c1csc(N2CCOCC2)n1	9.5µM*	-2%	-7%	.	7%
CCCN(C(=O)c1nn(-c2ccc(OC)cc2)c(=O)c2c1c1ccccc1n2C)c1ccc(CC)cc1	-5%	.	.	-6%	.
O=C(CN1CCCN(S(=O)(=O)c2ccc(Br)cc2)CC1)Nc1cccc(C(F)(F)F)c1	-1%	.	.	-45%	.
O=C(COc1ccc(F)cc1Br)N1CCc2ccccc21	0.76µM*	0.63µM*	1.6µM*	11µM*	2.8µM*
COc1ccc(/C(N)=N/OC(=O)Cc2cccs2)cc1	12µM*	3.2µM*	?	?	?
O=C(Nc1cccc(Cl)c1)N(Cc1nc2ccccc2c(=O)[nH]1)Cc1cccs1	-1%	-7%	-13%	-12%	-5%
Cc1ccn2cc(CC(=O)O)nc2c1	3%	3%	1%	.	-4%
COc1cccc(Nc2ncnc3ccccc23)c1	11µM*	?	4.6µM*	14µM*	?
C[C@@H]1C(=O)OC[C@H]1NC(=O)OCc1ccccc1	3%	-3%	3%	.	-1%
O=C(Nc1cccc(Cl)c1)Nc1sccc1-c1nc2ccccc2s1	13µM*	3%	-5%	.	9%
N/C(=N\OC(=O)c1cccc(Cl)c1)c1ccncc1	19µM*	23%	?	.	17%
SMILES	FLuc modulator	Rab9 promoter act	ELG1 genotox	SMN2 splice up	NPC1 prom act
COc1ccc(C(=O)OCC(=O)NCCc2ccc(F)cc2)cc1S(=O)(=O)N1CCOCC1	.	.	6%	.	.
Cc1ccc2sc(NC(=O)C3CC3)nc2c1C	17µM*	?	?	.	?
CC(C)(C)n1ncc2c(=O)n(Cc3c(F)cccc3Cl)cnc21	24µM*	4%	-9%	-15%	20%
O=[N+]([O-])c1ccccc1OCCCOc1cccc2cccnc12	6.7µM*	?	?	.	?
O=C1C2C3C=CC(CC3)C2C(=O)N1c1ccc2c(c1)OCO2 (stereo not given)	17µM*	6%	1%	-16%	0%
COc1ccc(Cn2c(CCC(=O)NCc3cccc(Cl)c3)nc3cccnc32)cc1	-8%	.	.	5%	.
C/C(=N\OCC(=O)Nc1ccccc1C(=O)O)c1cccs1	21µM*	16%	2%	.	13%
O=C(Nc1cccc(C(=O)O)c1)Nc1ccc2c(c1)OCO2	0.11µM*	?	-21%	.	?
Cc1nc2ccccn2c1C(=O)N/N=C/c1cc(C)n(-c2ccc(Br)cc2)c1C	12µM*	-1%	-1%	-46%	-4%
O=C(Nc1ccncc1)Nc1ccccc1Cl	?	20%	3%	.	17%
CC1=NN(c2ccc(S(=O)(=O)O)cc2)C(=O)/C1=C\c1ccc(Cl)cc1	.	.	.	-1%[9.22 µM]	.
Cc1ccc(OCC(=O)c2cc(C)n(-c3ccccc3)c2C)c([N+](=O)[O-])n1	19µM*	-6%	-4%	-58%	-3%
Nc1nc(SCC(=O)Nc2ccccc2C(F)(F)F)[nH]c(=O)c1-c1ccccc1	1%	-6%	-5%	-17%	-3%
COc1ccc(C(=O)Nn2cnc3scc(-c4cccs4)c3c2=O)c(O)c1	15µM*	2.5µM*	7.3µM*	13µM*	2.8µM*
CN(C)c1ccc(N=Cc2nc(-c3ccccc3)oc2O)cc1	?	29%	10%	-3%	?
CC1CN(C(=O)c2ccc(COc3ccc(C(C)C)cc3)o2)CC(C)O1 (stereo not given)	13µM*	?	?	.	?
CC[C@](N)(CCC(=O)O)C(=O)O	.	.	.	17%	.
NS(=O)(=O)c1ccc(NC(=S)Nc2ccn(Cc3cccc4ccccc34)n2)cc1	2%	-7%	-7%	.	-10%
Cc1onc(-c2ccccc2Cl)c1C(=O)Nc1nnc(-c2ccc(Cl)cc2Cl)s1	?	-2%	-18%	0%	2%
COc1ccc(C(=O)Nc2ccc3c(c2)OCCO3)cc1[N+](=O)[O-]	11µM*	?	14%	22%	18%
N/C(=N\OC(=O)/C=C/c1ccccc1Cl)c1ccccn1	0.6µM*	0.28µM*	?	?	0.5µM*
O=C(NNC(=O)c1cc(-c2ccc(Cl)cc2Cl)nc2ccccc12)Nc1ccccc1	6.7µM*	-4%	3%	-2%	-6%
N#C/C(=C/c1ccncc1)c1nc2ccccc2s1	?	-7%	4%	2%	-1%
CCOc1ccc2nc(NC(=O)c3ccoc3C)sc2c1	0.48µM*	0.5µM*	?	2.5µM*	0.56µM*
O=C(Nc1ccc(/C=C/c2nc3ccccc3o2)cc1)c1c(F)cccc1F	2.1µM*	2µM*	1.5µM*	8.9µM*	3.2µM*
COc1ccc(-n2nc3ccc(N)cc3n2)cc1Cl	1.5µM*	14%	?	.	21%
Cc1ccc(-n2ncc3c(Nc4ccc(Oc5ccccc5)cc4)ncnc32)cc1	-6%	.	.	.	.
